In experiment [1] the target is T1, GST-Nv-NF-kB (Ser allele) (Nematostella vectensis, UniProt A7UNT2 2-411).
T1 sequence: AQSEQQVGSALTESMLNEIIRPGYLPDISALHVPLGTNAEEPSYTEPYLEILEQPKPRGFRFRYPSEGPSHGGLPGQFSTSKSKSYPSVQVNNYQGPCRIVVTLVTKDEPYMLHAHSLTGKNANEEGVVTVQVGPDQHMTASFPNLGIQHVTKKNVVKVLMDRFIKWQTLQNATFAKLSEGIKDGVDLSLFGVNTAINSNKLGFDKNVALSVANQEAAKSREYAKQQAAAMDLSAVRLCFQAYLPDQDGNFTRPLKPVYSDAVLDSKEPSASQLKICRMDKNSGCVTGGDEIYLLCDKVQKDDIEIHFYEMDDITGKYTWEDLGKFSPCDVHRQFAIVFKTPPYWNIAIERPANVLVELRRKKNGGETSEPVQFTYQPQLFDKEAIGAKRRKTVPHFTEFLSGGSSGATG
The experiment in a line: protein-binding microarray (PBM); PBM: ~300 nM protein, 6 mM HEPES pH 7.8, 80 mM KCl, 0.5 mM EDTA, 0.5 mM EGTA, 6% glycerol, 35 ng/ul poly-dIdC, 1% milk, 1 h, room temperature; Ap Aiptasia and Nv Nematostella (sea anemones) / Co Capsaspora / Aq Amphimedon (sponge) / Dm Drosophila / Hu human; RHD is the Rel homology domain; high values mean tight binding. The following applies: dsDNA, one strand shown.

For experiment [2], the target named is GST-Hu-p50 (Homo sapiens, UniProt P19838 7-356). The experiment is described as above. The conditions noted are these: dsDNA, one strand shown.
GST-Hu-p50, sequence (P19838 7-356): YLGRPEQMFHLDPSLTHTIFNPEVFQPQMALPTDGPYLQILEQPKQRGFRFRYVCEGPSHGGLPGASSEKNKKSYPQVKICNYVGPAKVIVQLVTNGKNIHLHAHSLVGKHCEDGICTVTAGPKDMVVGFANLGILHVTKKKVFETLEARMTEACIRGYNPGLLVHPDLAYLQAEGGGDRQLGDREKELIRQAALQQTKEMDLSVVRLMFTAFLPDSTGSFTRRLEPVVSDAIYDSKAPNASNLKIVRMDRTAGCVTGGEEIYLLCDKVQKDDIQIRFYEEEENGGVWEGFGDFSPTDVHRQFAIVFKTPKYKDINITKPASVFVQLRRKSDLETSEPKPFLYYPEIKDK

On to “CCGATTAACATCACCCTTGCAGGTGATGTTAATCGGGTCTTGATTCGCTTGACGCTGCTG”, for which the binding signal came out at 1.12 z-score in experiment [1] and 2.18 z-score in experiment [2].
For “CCGATTAACATCAATATAGTCCCTGATGTTAATCGGGTCTTGATTCGCTTGACGCTGCTG” the same measures were 4.68 z-score and 3.8 z-score.
For “CCGATTAACATCAAAACAACCCCTGATGTTAATCGGGTCTTGATTCGCTTGACGCTGCTG” the same measures were 2.19 z-score and 3.88 z-score.
For “CCGATTAACATCAGTAATTCCCATGATGTTAATCGGGTCTTGATTCGCTTGACGCTGCTG”, the binding signal in experiment [1] stood at 3.61 z-score; in experiment [2] it was 3 z-score.
As for “CCGATTAACATCAGGGGGTTAACTGATGTTAATCGGGTCTTGATTCGCTTGACGCTGCTG”, the binding signal in experiment [1] was 4.34 z-score; in experiment [2], 4.57 z-score.
Consider “CCGATTAACATCAGACTGGGAAATGATGTTAATCGGGTCTTGATTCGCTTGACGCTGCTG”, for which the binding signal in experiment [1] is 1.66 z-score; in experiment [2], 1.43 z-score.
On to “CCGATTAACATCAGATCTTCCCCTGATGTTAATCGGGTCTTGATTCGCTTGACGCTGCTG”, for which the binding signal in experiment [1] worked out at 6.54 z-score; in experiment [2], 5.04 z-score.
For “CCGATTAACATCACGGAAACCCCTGATGTTAATCGGGTCTTGATTCGCTTGACGCTGCTG” the same measures were 3.87 z-score and 4.6 z-score.
In the same order, the values of “CCGATTAACATCAGGAATACCCATGATGTTAATCGGGTCTTGATTCGCTTGACGCTGCTG” are 3.36 z-score and 3.18 z-score.
For “CCGATTAACATCAGGGAAGCACCTGATGTTAATCGGGTCTTGATTCGCTTGACGCTGCTG” the same measures were 3.97 z-score and 5.24 z-score.
Regarding “CCGATTAACATCAGTAACTCCCTTGATGTTAATCGGGTCTTGATTCGCTTGACGCTGCTG”, the values for the binding signal in experiment [1] and in experiment [2] were 2.17 z-score and 2.5 z-score, respectively.
Turning to “CCGATTAACATCAAGGGGGGTGGTGATGTTAATCGGGTCTTGATTCGCTTGACGCTGCTG”, the binding signal in experiment [1] turned out to be 4.43 z-score; in experiment [2] it was 4.27 z-score.
Consider “CCGATTAACATCAGGCGATTCCCTGATGTTAATCGGGTCTTGATTCGCTTGACGCTGCTG”, for which the binding signal in experiment [1] worked out at 2.44 z-score; in experiment [2], 1.92 z-score.
In the same order, the values of “CCGATTAACATCAATGGGAATTCTGATGTTAATCGGGTCTTGATTCGCTTGACGCTGCTG” are 4.57 z-score and 3.4 z-score.
For “CCGATTAACATCAGGGGTAGGTTTGATGTTAATCGGGTCTTGATTCGCTTGACGCTGCTG” the same measures were 1.33 z-score and 1.07 z-score.
In the same order, the values of “CCGATTAACATCAGGGTATTCCATGATGTTAATCGGGTCTTGATTCGCTTGACGCTGCTG” are 4.16 z-score and 4.11 z-score.
Regarding “CCGATTAACATCAGGTAACTACCTGATGTTAATCGGGTCTTGATTCGCTTGACGCTGCTG”, the binding signal turned out to be 1.88 z-score in experiment [1] and 1.3 z-score in experiment [2].
In the same order, the values of “CCGATTAACATCAAGGAATTACCTGATGTTAATCGGGTCTTGATTCGCTTGACGCTGCTG” are 4.05 z-score and 2.25 z-score.
For “CCGATTAACATCACATTTTCCCATGATGTTAATCGGGTCTTGATTCGCTTGACGCTGCTG” the same measures were 5.22 z-score and 3.45 z-score.
For “CCGATTAACATCACCTTCCCCCCTGATGTTAATCGGGTCTTGATTCGCTTGACGCTGCTG”, the binding signal amounted to 5.23 z-score in experiment [1] and 4.59 z-score in experiment [2].
For “CCGATTAACATCAGAAATTTACCTGATGTTAATCGGGTCTTGATTCGCTTGACGCTGCTG” the same measures were 4.13 z-score and 3.29 z-score.
In the same order, the values of “CCGATTAACATCAGGGAATTATATGATGTTAATCGGGTCTTGATTCGCTTGACGCTGCTG” are 5.77 z-score and 4.39 z-score.
For “CCGATTAACATCACCGCCCCACGTGATGTTAATCGGGTCTTGATTCGCTTGACGCTGCTG” the same measures were 1.37 z-score and 2.36 z-score.
In the case of “CCGATTAACATCAGGGGAAGGACTGATGTTAATCGGGTCTTGATTCGCTTGACGCTGCTG”, the binding signal in experiment [1] was determined as 5.04 z-score; in experiment [2], 3.89 z-score.
For “CCGATTAACATCAAGGATTCCCGTGATGTTAATCGGGTCTTGATTCGCTTGACGCTGCTG” the same measures were 2.82 z-score and 2.13 z-score.
In the case of “CCGATTAACATCAGGTAATTTACTGATGTTAATCGGGTCTTGATTCGCTTGACGCTGCTG”, the values for the binding signal in experiment [1] and in experiment [2] were 3.5 z-score and 2.79 z-score, respectively.
Take “CCGATTAACATCACCCAGTTCCCTGATGTTAATCGGGTCTTGATTCGCTTGACGCTGCTG”: the binding signal in experiment [1] was 1.2 z-score; in experiment [2], 1.24 z-score.
In the same order, the values of “CCGATTAACATCAGGGGCGGGAATGATGTTAATCGGGTCTTGATTCGCTTGACGCTGCTG” are 3.18 z-score and 2.9 z-score.
In the same order, the values of “CCGATTAACATCATCCCCGTGTCTGATGTTAATCGGGTCTTGATTCGCTTGACGCTGCTG” are 2.84 z-score and 2.68 z-score.
In the same order, the values of “CCGATTAACATCAGGACTCTCCCTGATGTTAATCGGGTCTTGATTCGCTTGACGCTGCTG” are 2.28 z-score and 3.64 z-score.
With “CCGATTAACATCAGGGGGCATTATGATGTTAATCGGGTCTTGATTCGCTTGACGCTGCTG”, the binding signal was 3.29 z-score in experiment [1] and 4.09 z-score in experiment [2].
As to “CCGATTAACATCAGACAATTCCCTGATGTTAATCGGGTCTTGATTCGCTTGACGCTGCTG”, the binding signal in experiment [1] came out at 4.51 z-score; in experiment [2] it was 4.15 z-score.
In the same order, the values of “CCGATTAACATCACACCACCCCCTGATGTTAATCGGGTCTTGATTCGCTTGACGCTGCTG” are 3.35 z-score and 3.65 z-score.
As to “CCGATTAACATCAAAAAACACCCTGATGTTAATCGGGTCTTGATTCGCTTGACGCTGCTG”, the values for the binding signal in experiment [1] and in experiment [2] were 4.25 z-score and 5.16 z-score, respectively.
With “CCGATTAACATCAGGGATCTACCTGATGTTAATCGGGTCTTGATTCGCTTGACGCTGCTG”, the binding signal in experiment [1] worked out at 1.74 z-score; in experiment [2], 2.74 z-score.
As for “CCGATTAACATCAGGAAGTCCCATGATGTTAATCGGGTCTTGATTCGCTTGACGCTGCTG”, the binding signal in experiment [1] amounted to 4.19 z-score; in experiment [2], 4.09 z-score.
For “CCGATTAACATCAAAAAAGACCCTGATGTTAATCGGGTCTTGATTCGCTTGACGCTGCTG” the same measures were 3.81 z-score and 3.95 z-score.
For “CCGATTAACATCAGATTTTTCCCTGATGTTAATCGGGTCTTGATTCGCTTGACGCTGCTG” the same measures were 6.27 z-score and 3.71 z-score.

Values taken from publication PMC5700166.
